# Bioassay records: PubChem BioAssay, National Center for Advancing Translational Sciences (NCATS)
# KinaseGlo FLuc – Kinase-Glo luciferase inhibition (counter-screen) | AID 1379 | Potency, µM (series often up to 38.3 µM), inactives show at the top dose activity change, negative = inhibition, hits mostly inhibitors | Kinase-Glo luciferase, ATP luminescence, 8 min | 200,000 compounds, 0.28% hits; active = well fitted inhibition curve with a large enough effect; inconclusive = small, poorly fitted or top-dose-only effect; also: potency is read from the fitted curve at half-maximal effect; nearly all actives have a fitted effect of over 60% in size
#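 Substrate mix (final 50 mM imidazole pH 7.2, 50 mM KCl, 7 mM MgCl2, 10 uM ATP, 0.01% Tween 20, 0.05% BSA) plus pin-tool compound, then Kinase-Glo detection mix; 8 min ambient, luminescence read.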
# HPGD inh – HPGD (human) dehydrogenase inhibition. Potency, µM, without a hit: at the top dose activity change, negative = inhibition, usual class: inhibitors. AID 894. purified HPGD, NADH fluorescence kinetic, PGE2 substrate. 150,000 compounds, 4.3% hits; also: potency is read from the fitted curve at half-maximal effect
#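 NADH formation kinetics: reaction with 30 uM PGE2 and 1 mM NAD+ (final), 20 nM enzyme, Tris-HCl pH 8 with Tween 20, after 15 min compound preincubation at room temperature. Fluorescence change, last versus first of five reads.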
# ALDH1A1 block – blocks purified human ALDH1A1 activity | 220,000 compounds, 7.3% hits | P00352 | Potency, µM (titrated, usually from 75.3 µM), for inactives: at the top dose activity, negative = inhibition, actives largely listed as inhibitors | Purified ALDH1A1, NADH fluorescence, propionaldehyde substrate;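 also: potency is read from the fitted curve at half-maximal effect; plate controls were no enzyme wells and a reference inhibitor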
# Target sequence (P00352 whole entry, looked up): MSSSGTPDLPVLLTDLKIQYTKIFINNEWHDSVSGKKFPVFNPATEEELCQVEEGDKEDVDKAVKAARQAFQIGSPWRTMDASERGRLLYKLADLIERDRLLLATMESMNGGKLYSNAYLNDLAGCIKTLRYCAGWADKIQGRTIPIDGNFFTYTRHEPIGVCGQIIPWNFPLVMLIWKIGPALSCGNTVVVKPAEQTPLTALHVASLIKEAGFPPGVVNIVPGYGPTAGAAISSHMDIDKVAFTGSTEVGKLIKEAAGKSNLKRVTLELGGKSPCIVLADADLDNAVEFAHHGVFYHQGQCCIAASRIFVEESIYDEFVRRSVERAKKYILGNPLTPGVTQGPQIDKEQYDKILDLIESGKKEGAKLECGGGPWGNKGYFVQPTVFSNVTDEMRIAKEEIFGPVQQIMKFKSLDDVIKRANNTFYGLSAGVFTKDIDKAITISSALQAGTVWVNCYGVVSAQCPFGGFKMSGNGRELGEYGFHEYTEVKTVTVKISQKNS
# LMNA splice mod – changes lamin A minigene splicing in HeLa cells | 200,000 compounds, 0.01% hits | Potency, µM (doses to about 46.1 µM), for inactives: at the highest dose ratio change, negative = inhibition, hits mostly inhibitors | HeLa LMNA splicing GFP/RFP minigene ratio, 48 h; active = well fitted inhibition curve with a large enough effect in the signal ratio, with a control signal flat, not every such curve was filed as active; inconclusive = small, poorly fitted or top-dose-only effect, or effect the other way, or a change in a side signal; the % refers to the signal ratio; also: potency is read from the fitted curve at half-maximal effect
#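 S3 HeLa cells stably expressing lamin A-EGFP splicing minigene plus DsRed2, 600 cells/well, 48 h compound exposure at 37C. Laser-scanning cytometry; analysed as GFP (500-530 nm)/RFP (575-640 nm) total intensity ratio; 0.5% DMSO vehicle.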
# PNC assembly inh – blocks assembly of the perinucleolar compartment | PC3M PTB-GFP, PNC prevalence imaging, 16 h; active compounds read low | activity change (PNC), negative = inhibition, % at 10 µM | 140,000 compounds, 3.1% hits | AID 2417;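 active = readout at or below -70, meaning at least 70% loss of cells showing the perinucleolar compartment, a nuclear body marking cancer cells; inconclusive = readout between -30 and a set limit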;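 also: plate controls were DMSO wells for no effect and camptothecin positive control wells for full effect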
#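 PC3M cells stably expressing PTB-GFP, 750–1000 cells/well, treated 16 h at 37 °C with compound (23 nl of library stock), in duplicate. After paraformaldehyde fixation and Hoechst stain, imaged at 20x; PNC prevalence scored by image analysis.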
# Starred values were filed as active, the others as inactive; ? = inconclusive; . = no result given; [ ] = dose if it differs, or a comment. Compounds with a hit are over-represented: about 10% of the library has one in this group of screens. Unless noted, calls follow the shape of the dose curve; as a rule, active = well fitted inhibition curve with a large enough effect (not every such curve was filed as active); inconclusive = small, poorly fitted or top-dose-only effect, or another doubt; inactive = no such curve, though single readings can be large or run the other way. Unless noted, % is scaled to controls: 0 for no effect and ±100 for the full control effect.
SMILES,KinaseGlo FLuc,HPGD inh,ALDH1A1 block,LMNA splice mod,PNC assembly inh
COc1ccc(Cl)cc1C(=O)NCc1nnnn1-c1ccccc1,.,.,.,-4%[46 µM],.
O=C(CC12CCC(CC1)C2)NCc1ccc2c(c1)OCO2,1%,16µM*,-10%,-6%,-1
O=C(O)[C@H](Cc1ccc(O)c([N+](=O)[O-])c1)N1C(=O)c2ccccc2C1=O,-3%[7.66 µM],-8%,-2%[13.5 µM],.,.
O=C(NCc1ccccc1)c1nc[nH]c1C(=O)NCc1ccccc1,-1%,.,2.5µM*,2%[46 µM],.
O=C(N/N=C\c1cc([N+](=O)[O-])ccc1N1CCCC1)c1ccccn1,3%,.,?,.,.
c1ccc(N2CCN(Cc3ccnc4ccccc34)CC2)cc1,1%,-14%,16µM*,?,-28
CCn1cc(C(=O)NCC2CCCO2)c(=O)c2cc(S(=O)(=O)N3CCCCCC3)ccc21 (stereo not given),-1%,-12%,4.5µM*,11%,-8
O=C(CN1CCN(c2ccc(O)cc2)CC1)NC(c1ccccc1)c1ccccc1,-4%,?,13µM*,-6%,3
O=C(NCCN1CCOCC1)c1ccc2c(c1)N(Cc1ccccc1)C(=O)CS2,2%,-1%,-2%,10%,22
COc1ccc(C(N)=S)c(OC)c1,-1%,40µM*,13µM*,11%,-1
Oc1c(Cl)cc(Cl)cc1C1=NNC(c2ccc(Cl)cc2)C1 (stereo not given),0%,.,6.3µM*,.,.
COc1ccc(-c2coc3cc4oc(=O)cc(C)c4cc23)cc1F,-1%,?,-13%,-1%,20
CCc1ccc(NC(=O)CSc2c(C)cnc3c2c(=O)n(C)c(=O)n3C)cc1,.,.,.,-2%[46 µM],.
O=C(NCC(c1cccnc1)N1CCc2ccccc21)c1cccc(F)c1 (stereo not given),.,.,.,8%[46 µM],.
Cc1ccc(NC(=O)CN2C(=O)CCn3nc(-c4cccn4C)cc32)cc1,.,.,.,13%[46 µM],.
COCCOC(=O)C1=C(C)NC(SCC(=O)NC(C)(C)C)=C(C#N)C1c1ccco1 (stereo not given),1%,16µM*,6%,-2%,?
C=CCn1c(C)cc(C(=O)CSc2nc3ccccc3[nH]2)c1C,-7%,?,-8%,-15%,?
Cc1ccc(NC(=O)Cn2c(=O)n(Cc3ccccc3)c(=O)c3c(C)c(C(=O)N(C)C)sc32)c(C)c1,.,.,.,2%[46 µM],.
COC(=O)c1ccccc1NC1=C/C(=N\S(=O)(=O)c2cccs2)c2ccccc2C1=O,?,?,3.2µM*,?,-22
Cc1ccc(Nc2nc(CSc3nnc(-c4ccccc4)n3C)cs2)cc1,-1%,-22%,-23%,?,?
O=c1c(Cl)c(Cl)cnn1Cc1nnc(-c2ccc(Cl)cc2)o1,-1%,.,8.9µM*,?,.
Cc1ccc(C(C[N+](=O)[O-])c2c(-c3ccccc3O)[nH][nH]c2=O)cc1 (stereo not given),0%,-24%,20µM*,?,47
Cc1ccc(C(O)C2=CCCC2=O)cc1 (stereo not given),1%,-4%,-6%,.,.
CC(c1ccc(C(C)(C)C)cc1)S(=O)CC(O)CO (stereo not given),5%,-4%,4%,?,-112*
COc1ccccc1-c1nc(CNC(=O)Nc2ccccc2)c(C)o1,.,.,.,5%[46 µM],.
SMILES,KinaseGlo FLuc,HPGD inh,ALDH1A1 block,LMNA splice mod,PNC assembly inh
C=C(C)CSC1=C(C#N)C(c2ccsc2)CC(=O)N1 (stereo not given),1%,-19%,16µM*,-2%,18
COc1ccc(CNC(=O)COC(=O)CCC2CCCCC2)cc1,.,.,5.6µM*,-7%,36
COc1ccc(/C=C2/C(=O)N(CC3CCCO3)C(=S)N2C)c(OC)c1 (stereo not given),1%,-18%,13µM*,8%,6
O=C(CCc1nc(-c2ccc(Cl)cc2)no1)NCC1CCCO1 (stereo not given),-2%,.,35µM*,?,.
CCNC(=S)Nc1ccc(Cc2ccncc2)cc1,0%,.,?,.,.
C[C@@]12CC(=O)[C@@H]3[C@@H](CCC4=CC(=O)CC[C@]43C)[C@@H]1CC=C2CC(=O)O,-6%[7.66 µM],-6%,6%[13.5 µM],.,.
COc1cc(OC)c(Nc2c3c(nc4nc(-c5cccs5)nn24)CCCC3)cc1Cl,.,.,.,5%[46 µM],.
COC(=O)C1=C(C(=O)OC)[C@@H]2N(C)c3ccccc3[C@@]23C[C@@H](CO)N(C(=O)c2cc(C)oc2C)C3=N1,-6%[7.66 µM],-15%,7%[13.5 µM],-7%[9.22 µM],.
COCCNc1nc(-c2ccccc2Cl)nc2ccccc12,.,.,4%,-7%,.
COC(=O)c1cccc(NC(=O)c2cccnc2)c1,-3%,-10%,6%,-3%,80
COc1ccc(-c2cc(CNC(=O)CN(C)Cc3ccccc3)on2)cc1,0%,25µM*,4%,?,65
O=C(/C=C\c1ccc(-c2cccc([N+](=O)[O-])c2)o1)N1CCOCC1,-7%,.,?,?,.
COCCN=C1NN=C(c2cc(C)n(CC3CCCO3)c2C)CS1 (stereo not given),-6%,.,?,-12%[46 µM],.
Cc1ccc2c(c1)C(C)(C)[C@]1(C)NC(=O)CCN21,1%,-13%,40µM*,1%,58
CCOc1ccccc1C1CC(=O)Nc2cc(OC)c(OC)c(OC)c21 (stereo not given),1%,-18%,?,5%,38
COc1cc2c(cc1OC)-c1cc(N3CCCc4ccccc43)nc(=O)n1CC2,0%,-23%,11µM*,-2%,-11
Cc1nn(-c2ccccc2)c(C)c1/C=N/NC(=O)c1cc(-c2ccccc2)n[nH]1,0%,-17%,4%,?,-87*
COc1ccc(-c2noc(CN(C)S(=O)(=O)c3ccc(Cl)cc3)n2)cc1OC,0%,-11%,7%,?,-92*
O=C(CN1CCN(c2ccccn2)CC1)Nc1ccccc1,-6%,-20%,-5%,11%,-20
COc1ccc(CCNC(=O)c2cnn(-c3cccc(C)c3)c2C2CCN(C(=O)OC(C)(C)C)CC2)cc1OC,.,.,.,2%[46 µM],.
c1ccc(Cc2nnc(N3CCOCC3)c3ccccc23)cc1,5%,25µM*,-4%,5%,?
COc1ccc(OCC2c3cc(OC)c(OC)cc3CCN2C(=O)COc2ccc(Cl)cc2Cl)cc1 (stereo not given),.,.,.,-26%[46 µM],.
Cc1ccc(/C=N/N(Cc2ccccc2)c2ccccc2)o1,0%,.,20µM*,?,.
